Test results as given in PubChem BioAssay (NCATS).
Results filed as inconclusive are left out. Where a call stands in place of a potency, no number is given. Activity calls are given as the source filed them. The call rests on the fitted dose curve; in most records, active means well fitted curve in the direction sought with a large enough effect; inconclusive means small, poorly fitted or top-dose-only effect, or another doubt; inactive means no such curve, though single readings can be large; an effect the other way counts as inactive or inconclusive.

Test: qHTS of pediatric cancer cell lines to identify multiple opportunities for drug repurposing: Primary screen for MG 63 (6-TG R) cells (AID 1347105); further: nearly all actives have a fitted effect of over 50% in size; further: potency means the concentration at half of the fitted maximal effect
Details: MG 63 (6-TG R) viability, CellTiter-Glo, 48 h; series mostly up to 46 µM
Summary of the method: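 Readout: CellTiter-Glo luminescence, 48 h treatment. Controls DMSO (neutral) and bortezomib 2.3 µM final (positive). Potency and efficacy taken from primary-screen concentration-response curves.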

Row | SMILES | Potency
1 | c1ccc2nc(N3CCNCC3)ccc2c1 | inactive
2 | C[C@@H]1CC[C@H]2[C@@H](C)C(=O)O[C@@H]3O[C@@]4(C)CC[C@@H]1[C@]32OO4 | inactive
3 | CN1CCC(N(Cc2ccccc2)c2ccccc2)CC1 | inactive
4 | CC(=O)OC1(c2ccccc2)CCN(CCc2ccccc2)CC1 | inactive
5 | O=C1NCN(c2ccccc2)C12CCN(CCCOc1ccc(F)cc1)CC2 | inactive
6 | C[C@]12C=CC(=O)C=C1CC[C@@H]1[C@@H]2CC[C@@]2(C)[C@H]1CC[C@]2(C)O | inactive
7 | C[C@]12CC[C@H]3[C@@H](CCC4=CC(=O)CC[C@@H]43)[C@@H]1CC[C@@H]2O | inactive
8 | CCO[C@H]1O[C@@H]2OC3(C)CC[C@H]4[C@H](C)CC[C@@H]([C@H]1C)[C@@]24OO3 | inactive
9 | C=CCN1CC[C@]23CCCC[C@H]2[C@H]1Cc1ccc(O)cc13 | inactive
10 | CCS(=O)(=O)C(C)(C)S(=O)(=O)CC | inactive
11 | C[N+]1(C)[C@@H]2CC[C@H]1CC(OC(=O)C(CO)c1ccccc1)C2 (stereo partly drawn) | inactive
12 | CC[C@H]1C[C@H]2[C@@H]3CCC4=CC(=O)CC[C@@H]4[C@H]3CC[C@]2(C)[C@H]1O | inactive
13 | CCC(=O)OC1(c2ccccc2)CCN(C)CC1 | inactive
14 | O=C(O)CCCCCCNC1c2ccccc2CCc2ccccc21 | inactive
15 | CCC(=O)O[C@H]1CC[C@H]2[C@@H]3CCC4=CC(=O)CC[C@]4(C)[C@H]3CC[C@]12C | inactive
16 | CN(C)C(=S)SSC(=S)N(C)C | 335 nM (active)
17 | C[C@]12CC[C@H]3[C@@H](CCC4=CC(=O)CC[C@@]43C)[C@@H]1CC[C@@H]2C(=O)O | inactive
18 | C[C@H](N)[C@H](O)c1ccc(O)c(O)c1 | inactive
19 | O=C(CCCCl)c1ccc(F)cc1 | inactive
20 | O=C(NC(=O)c1c(F)cccc1F)Nc1cc(Cl)c(OC(F)(F)C(F)C(F)(F)F)cc1Cl (stereo not drawn) | inactive
21 | Nc1ccc(N)cc1 | inactive
22 | CCOC(=O)NC(O)C(Cl)(Cl)Cl (stereo not drawn) | inactive
23 | CC(Cc1ccccc1)NCc1ccccc1Cl (stereo not drawn) | inactive
24 | C[C@]12Cc3nonc3C[C@@H]1CC[C@@H]1[C@@H]2CC[C@@]2(C)[C@H]1CC[C@]2(C)O | inactive

Test: qHTS of pediatric cancer cell lines to identify multiple opportunities for drug repurposing: Primary screen for control Hh wild type fibroblast cells (AID 1347106);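 further: a drop in luminescence marks cytotoxicity and a rise apparent proliferation; nearly all actives have a fitted effect of over 55% in size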
Details: Hh wild-type fibroblast viability, CellTiter-Glo luminescence, 48 h; series mostly up to 46 µM
Summary of the method: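 Cells (500-1,000/well) in growth media were settled 5 h at 37 degrees C, then given compounds for 48 h. Viability was read as CellTiter-Glo luminescence. Primary runs used MIPE at 11 points (0.78 nM-46 µM) and NPC at 8 points (0.59 nM-46 µM); follow-ups used 11 points.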

Row | SMILES | Potency
25 | Cc1nc2ccccc2c(=O)n1-c1ccccc1Cl | inactive
26 | c1ccc2nc(N3CCNCC3)ccc2c1 | inactive
27 | Clc1ccc(CSC(Cn2ccnc2)c2ccc(Cl)cc2Cl)cc1 (stereo not drawn) | inactive
28 | Nc1ccc(Cl)cc1C(=O)c1ccccc1F | inactive
29 | C[C@@H]1CC[C@H]2[C@@H](C)C(=O)O[C@@H]3O[C@@]4(C)CC[C@@H]1[C@]32OO4 | inactive
30 | CN1CCC(N(Cc2ccccc2)c2ccccc2)CC1 | inactive
31 | CC(=O)OC1(c2ccccc2)CCN(CCc2ccccc2)CC1 | inactive
32 | O=C1NCN(c2ccccc2)C12CCN(CCCOc1ccc(F)cc1)CC2 | inactive
33 | Oc1ccc([C@H]2CNCc3c2ccc(O)c3O)cc1O | inactive
34 | C[C@]12C=CC(=O)C=C1CC[C@@H]1[C@@H]2CC[C@@]2(C)[C@H]1CC[C@]2(C)O | inactive
35 | C[C@]12CC[C@H]3[C@@H](CCC4=CC(=O)CC[C@@H]43)[C@@H]1CC[C@@H]2O | inactive
36 | CCO[C@H]1O[C@@H]2OC3(C)CC[C@H]4[C@H](C)CC[C@@H]([C@H]1C)[C@@]24OO3 | inactive
37 | CC(CC(C#N)(c1ccccc1)c1ccccc1)N(C)C (stereo not drawn) | inactive
38 | CC[C@H]1C[C@@H]2C[C@H]3c4[nH]c5ccc(OC)cc5c4CCN(C2)[C@@H]13 | inactive
39 | C[C@@H]1C[C@@H]([C@H](O)CC2CC(=O)NC(=O)C2)C(=O)[C@@H](C)C1 | inactive
40 | C=CCN1CC[C@]23CCCC[C@H]2[C@H]1Cc1ccc(O)cc13 | inactive
41 | CCS(=O)(=O)C(C)(C)S(=O)(=O)CC | inactive
42 | C[N+]1(C)[C@@H]2CC[C@H]1CC(OC(=O)C(CO)c1ccccc1)C2 (stereo partly drawn) | inactive
43 | CC[C@H]1C[C@H]2[C@@H]3CCC4=CC(=O)CC[C@@H]4[C@H]3CC[C@]2(C)[C@H]1O | inactive
44 | CCC(=O)OC1(c2ccccc2)CCN(C)CC1 | inactive
45 | Cc1nnc2n1-c1sc(CCc3ccc(CC(C)C)cc3)cc1C(c1ccccc1Cl)=NC2C (stereo not drawn) | inactive
46 | C[C@H](CN1CCOCC1)C(C(=O)N1CCCC1)(c1ccccc1)c1ccccc1 | inactive
47 | O=C(O)CCCCCCNC1c2ccccc2CCc2ccccc21 | inactive
48 | CCC(=O)O[C@H]1CC[C@H]2[C@@H]3CCC4=CC(=O)CC[C@]4(C)[C@H]3CC[C@]12C | inactive
